hgDAF-12 ag: activates the H. glycines DAF-12 receptor ligand-binding domain. AID 687014. 370,000 tested, 1.8% active. activation, % at 6.8 µM. HEK293 GAL4-hgDAF12 UAS-luciferase reporter, agonist luminescence; normalized to butyrate control;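 active = activation above a cutoff set at the mean of all screened compounds plus 3 SD, cut at about 10% in these data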;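 also: 0% = DMSO wells and 100% = sodium butyrate wells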
hcDAF12 agonist: activates DAF-12 receptor from parasite H. contortus | HEK293 hcDAF-12 lit1-tk-luc reporter, luminescence; 0% DMSO, 100% Δ7-dafachronic acid | activation, % at 6.8 µM | 370,000 tested, 1.4% active | AID 652067;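 active = activation above the mean of all tested compounds plus 3 SD, cut at about 5.5% in these data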;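 also: 100% = response to 3 µM Δ7-dafachronic acid high control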
ssDAF-12 act: activates DAF-12 receptor from parasite S. stercoralis; HEK293 ssDAF-12/GRIP1 lit1-tk-luc reporter, luminescence; % of 3 µM dafachronic acid response; activation, % at 6.8 µM; 370,000 tested, 1% active; AID 652126;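 active = activation above the mean over all tested compounds plus 3 SD, cut at about 0.9% in these data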;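 also: 0% = DMSO-only wells and 100% = 3 µM delta7-dafachronic acid wells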
DAX1 inh-1: DAX1 (NR0B1) inhibition, primary screen. HEK293T StAR-luciferase reporter, SF-1/DAX-1 repression relief. AID 652010. 370,000 tested, 1.1% active. inhibition, % at 6.8 µM;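 active = inhibition above the mean over all tested compounds plus 3 SD, cut at about 3.6% in these data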;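 also: 0% = DAX-1 cells with DMSO and 100% = cells lacking DAX-1 with DMSO; higher inhibition means more luminescence from relief of DAX-1 repression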
DAX1 inh-2: NR0B1 (DAX1) inhibition; 340,000 tested, 0.99% active; AID 504766; inhibition, % at 6.75 µM; HEK293 Gal4-DAX1 luciferase reporter, luminescence;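 active = inhibition above the mean over all tested compounds plus 3 SD, cut at about 4.2% in these data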;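 also: 0% = DAX1-transfected cells with DMSO and 100% = empty-vector control cells with DMSO; inhibition shows as a rise in luminescence from relieved DAX1 repression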
Target sequence (P51843 207-470 limits assumed): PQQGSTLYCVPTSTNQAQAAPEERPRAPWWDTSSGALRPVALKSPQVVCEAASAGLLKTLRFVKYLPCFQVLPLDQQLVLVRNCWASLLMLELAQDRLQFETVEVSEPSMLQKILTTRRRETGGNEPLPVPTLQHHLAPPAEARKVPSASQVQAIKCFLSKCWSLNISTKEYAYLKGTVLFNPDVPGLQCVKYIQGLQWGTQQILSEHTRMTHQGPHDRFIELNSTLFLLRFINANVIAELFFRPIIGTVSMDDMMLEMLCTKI
Starred values were filed as active, the others as inactive; x = no result shown. In the library only some 4.1% were active in any assay of this set; here they are far more common.

SMILES	hgDAF-12 ag	hcDAF12 agonist	ssDAF-12 act	DAX1 inh-1	DAX1 inh-2
Cc1ccc(S(=O)(=O)N2CCN(C(=O)CSc3ncn[nH]3)CC2)cc1	0	-1	-1	0	0
COc1ccc2[nH]c(N=Nc3ccccc3C)c(O)c2c1	9	6.5*	0	0	1
CC1(C2CCCC2)NC(=O)NC1=O (stereo unspecified)	-3	-2	-1	-1	-1
Cc1ccc(NC(=O)c2cc(-n3cnnc3)ccc2Cl)cc1	-1	-1	-1	1	0
CC(=O)Nc1ccc(OCc2ccc3c(c2)OCO3)cc1	12*	5	0	1	4
CS(=O)(=O)Nc1ccc(C2=NN(S(C)(=O)=O)C(c3ccc4c(c3)OCO4)C2)cc1 (stereo unspecified)	11*	1	-1	3	2
Cc1c(-c2nc(N)nc(Nc3ccccc3)n2)oc2ccccc12	11*	3	0	2	2
Cc1cc(C)n(C(=O)Cn2nc(C)c(Cl)c2C)n1	-2	0	-2	0	4.5*
O=Nc1c(-c2ccccc2)cc2ccccn12	3	-2	-1	-1	6.6*
CCN1CCCC1CNC(=O)c1ccc(Sc2ccc(F)cc2)c([N+](=O)[O-])c1 (stereo unspecified)	0	-1	-2	2	-1
O=C(NC1CCCC1)c1cc2c(ccc3ccccc32)o1	11*	5	0	3	1
Cc1ccc(O)c(NC(=S)NC(=O)/C=C/c2ccco2)c1	12*	4	0	-1	0
CCCCCCCCN1C(=O)[C@@H](CC(=O)NCC23CC4CC(CC(C4)C2)C3)C[C@@]2(C(=O)OC)C1=C[C@H](COCc1ccccc1)O[C@@H]2C	2	1	-1	0	x
CSc1cccc(NC(=O)c2ccc(Cl)nc2)c1	5	3	-1	0	0
N#CCCn1nc(-c2ccccc2)c2ccccc2c1=O	-1	-1	-2	0	5.0*
CC(OC(=O)C1CC(=O)N(Cc2ccco2)C1)C(=O)Nc1cccc(C#N)c1 (stereo unspecified)	-2	-2	-1	0	-1
COc1ccc(Cl)c(-c2cc(C(=O)Nc3ccc(F)cc3)[nH]n2)c1	12*	1	-1	3	x
Cc1ccccc1NC(=O)NCCc1ccc(Cl)cc1	5	0	0	0	0
Cc1nn(-c2ccccc2)c(Cl)c1/C=N/NC(=O)c1ccco1	12*	1	-1	2	2
N#Cc1cc(-c2ccccc2)c[nH]c1=O	0	1	-1	0	5.3*
COc1ccc(/C=C2\CC3(OC(=O)C4CCCCC4)CCCN2C3)cc1 (stereo unspecified)	0	0	-1	1	x
COc1ccccc1CCn1cnc(-c2ccc(F)cc2F)c1CC(C)C	0	-1	-1	0	x
CC1(C)C/C(=N\O)C(C(O)c2cccc([N+](=O)[O-])c2)C(C)(C)N1 (stereo unspecified)	1	-2	0	0	6.2*
CCOC(=O)C1(Cc2ccccc2)CCN(Cc2ccc(C(F)(F)F)cc2)CC1	4	0	-1	0	x
O=[N+]([O-])c1ccc(Cl)c(S(=O)(=O)Nc2ccc(-c3ccc(N4CCOCC4)nn3)cc2)c1	2	-1	-1	0	1
SMILES	hgDAF-12 ag	hcDAF12 agonist	ssDAF-12 act	DAX1 inh-1	DAX1 inh-2
COc1ccccc1CNC(=O)NNC(=O)CCn1nc(C)c([N+](=O)[O-])c1C	-3	-1	-2	0	x
COC(=O)c1cc2c(c3c4ccccc4n(S(=O)(=O)c4cccc(C)c4)c13)C(=O)N(Cc1ccc(N(C)C)cc1)C2	2	3	0	-2	x
COc1ccc(CNC(=O)c2noc3c2CCCC3)cc1	9	2	-1	1	3
Cc1ccc(CNC(=O)Nc2cccc(C)c2)cc1	13*	4	-1	0	-1
O=C(CNC(=O)c1ccco1)Nc1ccc(F)c(Cl)c1	-2	-2	-1	0	-1
COc1cccc(C(=O)Nc2ccncc2)c1OC	-1	-1	-1	0	-1
Cc1ccc(S(=O)(=O)SC/C=C/CSS(=O)(=O)c2ccc(C)cc2)cc1	1	0	0	0	5.5*
O=c1c2sc(-c3ccccc3)cc2nc2n1CCCCC2	12*	4	0	3	5.0*
Nc1c(C(=O)CSc2nc3ccccc3o2)c(=O)[nH]c(=O)n1C1CC1	-6	-2	-1	4.4*	-2
O=C(N/N=C1\CCc2ccccc21)c1ccccc1Cl	12*	3	0	2	3
CCOC(=O)c1ccccc1NC(=O)c1ccc2nc[nH]c2c1	-2	-2	-2	-1	-1
CCCc1ccc(S(=O)(=O)N2CCN(C(=O)CN3C(=O)NC(C)(C4CC4)C3=O)CC2)cc1 (stereo unspecified)	-2	1	-1	1	4.3*
Cc1cc(Br)ccc1NC(=O)CN(C)C(=O)c1ccc(-n2cncn2)c([N+](=O)[O-])c1	-2	-1	-1	1	-1
CC1CCN(CC(=O)c2cccs2)CC1	10	1	0	0	-1
COc1ccccc1-c1cc(C(=O)N2CCCC2)no1	9	6.5*	0	3	3
CCOc1cccc(-c2nnc(SCC(=O)Nc3ccc4c(c3)OCO4)n2N)c1	-3	-1	-1	-2	x
COc1ccc(-n2c(O)c(C=NCc3ccccn3)c3ccccc3c2=O)c(OC)c1	0	6.1*	-1	0	1
CCn1c(SCC(=O)N2CC(C)OC(C)C2)nc2c([nH]c3ccccc32)c1=O (stereo unspecified)	1	6.5*	0	0	1
Cc1c(/C=N/NC(=O)c2cccnc2)c2ccccc2n1Cc1ccccc1	-1	-1	-1	0	x
OCCC1CN(CC#Cc2ccccc2)CCN1Cc1ccccc1F (stereo unspecified)	0	3	1.6*	0	0
CN(Cc1ccc(F)cc1)C(=O)CCc1nnc(-c2ccccc2)o1	8	2	0	0	1
Cc1ccc(CNC(=O)CSc2ccsc2[N+](=O)[O-])cc1	11*	6.5*	-1	1	1
Nc1ccc(-c2nc3ccc(N)cc3o2)cc1	12*	-1	-2	2	4
Cc1cccc(C(=O)NC2CCCCCCC2)c1	11*	3	0	1	3
Cn1ccnc1SCC(=O)Nc1ccccc1	0	-1	-1	0	0
COc1cccc(/C=N/NC(=O)c2c(C)nc3ccc(Br)cn23)c1	3	0	-1	2	6.4*
CN(C)/C=N/c1nc(-c2ccc3c(c2)OCO3)cs1	11*	2	-1	3	1
Cc1cc(NC(=O)CSc2nnc(-c3ccncc3)n2C)n(-c2ccccc2)n1	-1	-1	-1	0	6.0*

Assay outcomes from PubChem.
